Source: PubChem BioAssay
Keap1 Nrf2 FP: Keap1-Nrf2 (human) interaction inhibition; Q14145; Keap1 Kelch-Nrf2 peptide fluorescence polarization, 1536-well; inhibition, % at 9.4 µM; 340,000 compounds, 0.15% hits; in the data active = inhibition above about 12%;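 also: human Keap1 Kelch domain with fluorescein labeled Nrf2 9mer peptide probe; higher means more block of Keap1 binding to Nrf2 peptide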
C-LANA FP: inhibitors of KSHV LANA C-terminal domain DNA binding; MBP-C-LANA/FAM-LBS DNA binding, fluorescence polarization; AID 504423; inhibition, % at 9 µM; 340,000 compounds, 0.078% hits;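 active = highest replicate inhibition at or above 60% at 9 µM, even if other replicates fall short; inactive = all replicates below 60% inhibition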
Cardiac RTF inh: cardiac RTF calcium desensitization; P19429+P45379; IANBD-labeled cardiac RTF, Ca2+ fluorescence; inhibition, % at 7.15 µM; 340,000 compounds, 0.12% hits; AID 493244;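 active = inhibition above the mean inhibition of all tested compounds plus 3 SD, cut at about 17% in these data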;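 also: assay run at fixed EC70 calcium of 1.6 mM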
E coli Lon inh: inhibitors of E. coli Lon protease | AID 602123 | P0A9M0 | purified E. coli Lon protease, fluorescence polarization | inhibition, % at 7.94 µM | 360,000 compounds, 0.42% hits; in the data active = inhibition above about 13%, passing the limit was not always enough
Target sequence (P0A9M0 whole entry, looked up): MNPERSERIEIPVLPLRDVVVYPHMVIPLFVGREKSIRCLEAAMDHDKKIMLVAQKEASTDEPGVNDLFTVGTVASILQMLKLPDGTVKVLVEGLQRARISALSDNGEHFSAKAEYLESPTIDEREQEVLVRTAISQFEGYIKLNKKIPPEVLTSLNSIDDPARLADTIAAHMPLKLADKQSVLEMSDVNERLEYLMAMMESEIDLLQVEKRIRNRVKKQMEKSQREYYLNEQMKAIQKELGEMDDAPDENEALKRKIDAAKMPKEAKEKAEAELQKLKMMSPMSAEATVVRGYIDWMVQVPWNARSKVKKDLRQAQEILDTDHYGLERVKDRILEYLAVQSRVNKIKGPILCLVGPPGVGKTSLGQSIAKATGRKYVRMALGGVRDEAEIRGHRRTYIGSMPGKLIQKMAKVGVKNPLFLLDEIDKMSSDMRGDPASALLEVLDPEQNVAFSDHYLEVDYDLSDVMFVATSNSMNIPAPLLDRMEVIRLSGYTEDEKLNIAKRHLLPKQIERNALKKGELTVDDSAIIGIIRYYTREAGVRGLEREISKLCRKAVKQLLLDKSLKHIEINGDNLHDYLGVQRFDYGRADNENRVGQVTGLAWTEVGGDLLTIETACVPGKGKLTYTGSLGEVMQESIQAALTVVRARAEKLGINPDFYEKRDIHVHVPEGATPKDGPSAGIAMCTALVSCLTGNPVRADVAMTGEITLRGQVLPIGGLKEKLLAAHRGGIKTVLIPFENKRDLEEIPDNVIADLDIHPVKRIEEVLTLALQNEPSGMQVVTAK
RTF Ca sens act: cardiac RTF calcium sensitization | P19429+P45379 | IANBD-labeled TnC RTF fluorescence at EC20 calcium; 0% EC20 calcium, 100% full calcium | AID 493008 | activation, % at 7.2 µM | 340,000 compounds, 0.24% hits;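 active = activation above the mean over all tested compounds plus 3 SD, cut at about 30% in these data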;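 also: rise in fluorescence read as greater calcium sensitivity of cardiac thin filaments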
E coli Lon conf: confirmation of E. coli Lon protease inhibitors; shares compounds with E coli Lon inh; purified E. coli Lon, fluorescence polarization; inhibition, % at 7.94 µM; 1,400 compounds, 31% hits; AID 602230; in the data active = inhibition above about 16%
Large screens that a line does not name were inactive (follow-up assays come after a bar, where shown). Sampled rows, rich in hits. Any-hit rate of the full collection: about 0.74%.

O=[N+]([O-])c1ccc(N2CCCCCC2)c2nonc12	E coli Lon inh 61, RTF Ca sens act 316 | E coli Lon conf 21
O=[N+]([O-])c1ccc(N2CCOCC2)c2c1no[n+]2[O-]	E coli Lon inh 29 (no result: Keap1 Nrf2 FP, C-LANA FP, Cardiac RTF inh, RTF Ca sens act) | E coli Lon conf inactive
CN1CCc2cc3c(c4c2C1Cc1ccccc1-4)OCO3 (centres undefined)	E coli Lon inh 148 | E coli Lon conf 99
COc1ccc(OCC(=O)N2CCCC(N3CCN(c4ccccc4C)CC3)C2)cc1 (centres undefined)	E coli Lon inh 134 | E coli Lon conf inactive
COC(=O)[C@@H]1N=C(c2ccc(OC)cc2)O[C@]12C(=O)N(C)c1ccc(Cl)cc12	none (no result: Keap1 Nrf2 FP, C-LANA FP, Cardiac RTF inh, RTF Ca sens act)
CCOc1cccc(=NC2CCCCC2)c2c(C)n(C)c(C)c12	E coli Lon inh 90 (no result: Keap1 Nrf2 FP, C-LANA FP, Cardiac RTF inh, RTF Ca sens act) | E coli Lon conf inactive
Nc1ccc2ccc3cccc[n+]3c2c1	Keap1 Nrf2 FP 138, C-LANA FP 152, E coli Lon inh active, RTF Ca sens act 743 | E coli Lon conf active
Fc1cccc(-c2ccc3c(c2)CN(C(=S)NCCc2ccccc2)Cc2cnnn2-3)c1	none (no result: Keap1 Nrf2 FP, C-LANA FP, Cardiac RTF inh, RTF Ca sens act)
C[n+]1c(-c2ccccc2)c2cc(N)ccc2c2ccc(N)cc21	E coli Lon inh 154 | E coli Lon conf 76
COc1ccc(C(=O)C2CCCN(CC3CCCCC3)C2)cc1OC (centres undefined)	none (no result: Keap1 Nrf2 FP, C-LANA FP, Cardiac RTF inh, RTF Ca sens act)
CNC(=O)Oc1cccc(-c2cn3cc(OC(=O)NC)ccc3n2)c1	E coli Lon inh 35 | E coli Lon conf inactive
CN1CCc2cc(O)cc3c2[C@H]1Cc1ccc(O)c(O)c1-3	none
COc1cccc2c1C(=O)c1c(O)c3c(c(O)c1C2=O)CC(O)(C(C)=NO)CC3OC1CC(N)C(O)C(C)O1 (centres undefined)	C-LANA FP 114, E coli Lon inh active, RTF Ca sens act 166 | E coli Lon conf active
COc1ccc(-n2nnnc2C(c2cccs2)N2CCC(n3c(=O)[nH]c4ccccc43)CC2)cc1 (centres undefined)	none (no result: Keap1 Nrf2 FP, C-LANA FP, Cardiac RTF inh, RTF Ca sens act)
O=[N+]([O-])c1ccc(N2CCOCC2)c2cccnc12	none
C[C@]12CCC(=O)C[C@H]1CC[C@@H]1[C@@H]2CC[C@]2(C)C(=O)CC[C@@H]12	none
CNC(=O)Oc1ccc(-c2cn3cc(Cl)ccc3n2)cc1	none
COc1ccc(C(c2nnnn2-c2c(C)cccc2C)N2CCC3(CC2)C(=O)NCN3c2ccccc2)cc1 (centres undefined)	none (no result: Keap1 Nrf2 FP, C-LANA FP, Cardiac RTF inh, RTF Ca sens act)
N#CC1c2ccccc2-n2nncc2CN1C(=O)CCc1ccccc1 (centres undefined)	none
Cc1cc2c(C(F)(F)F)cc(=O)oc2c2c1NCCC2	E coli Lon inh 65, RTF Ca sens act 63 | E coli Lon conf 62
O=[N+]([O-])c1ccc(N2CCCCC2)c2ncccc12	none
CCC(=NC(C)c1ccccc1)c1c(O)[nH]c(=O)[nH]c1=O (centres undefined)	E coli Lon inh 21 | E coli Lon conf inactive
O=c1oc2ccccc2c(O)c1[C@H]1c2ccc(O)cc2Oc2c1c(=O)oc1ccccc21	E coli Lon inh 18 | E coli Lon conf 17
Cn1cc(C=C2C(=O)NC(=O)NC2=O)c2ccccc21	E coli Lon inh 117 | E coli Lon conf active
CCOC(=O)[C@]12Cc3cc4ccccc4cc3[C@H]1N(Cc1ccccc1)C(=O)c1ccccc12	none (no result: Keap1 Nrf2 FP, C-LANA FP, Cardiac RTF inh, RTF Ca sens act)
C[C@]12CC[C@@H](O)CC1=CC(=O)C1C2CC[C@]2(C)C(=O)[C@H](O)CC12 (some centres undefined)	none (no result: Keap1 Nrf2 FP, C-LANA FP, Cardiac RTF inh, RTF Ca sens act)
